Shown are actives, neighbours in structure and some others; about 1.3% of the full set was active somewhere.
EPAC2 antagonist = qHTS for Antagonist of cAMP-regulated guanine nucleotide exchange factor 2 (EPAC2): primary screen; Rap guanine nucleotide exchange factor 4 (Homo sapiens), Q8WZA2; EPAC2 GEF exchange of Rap1B-BODIPY-GDP, fluorescence; Potency, µM (titrated, usually from 114 µM), usual class: inhibitors; hit rate 0.18% among 360,000; AID 720708, 2013; note: nearly all actives have a fitted effect of over 45% in size
Target sequence (Q8WZA2 whole entry, looked up): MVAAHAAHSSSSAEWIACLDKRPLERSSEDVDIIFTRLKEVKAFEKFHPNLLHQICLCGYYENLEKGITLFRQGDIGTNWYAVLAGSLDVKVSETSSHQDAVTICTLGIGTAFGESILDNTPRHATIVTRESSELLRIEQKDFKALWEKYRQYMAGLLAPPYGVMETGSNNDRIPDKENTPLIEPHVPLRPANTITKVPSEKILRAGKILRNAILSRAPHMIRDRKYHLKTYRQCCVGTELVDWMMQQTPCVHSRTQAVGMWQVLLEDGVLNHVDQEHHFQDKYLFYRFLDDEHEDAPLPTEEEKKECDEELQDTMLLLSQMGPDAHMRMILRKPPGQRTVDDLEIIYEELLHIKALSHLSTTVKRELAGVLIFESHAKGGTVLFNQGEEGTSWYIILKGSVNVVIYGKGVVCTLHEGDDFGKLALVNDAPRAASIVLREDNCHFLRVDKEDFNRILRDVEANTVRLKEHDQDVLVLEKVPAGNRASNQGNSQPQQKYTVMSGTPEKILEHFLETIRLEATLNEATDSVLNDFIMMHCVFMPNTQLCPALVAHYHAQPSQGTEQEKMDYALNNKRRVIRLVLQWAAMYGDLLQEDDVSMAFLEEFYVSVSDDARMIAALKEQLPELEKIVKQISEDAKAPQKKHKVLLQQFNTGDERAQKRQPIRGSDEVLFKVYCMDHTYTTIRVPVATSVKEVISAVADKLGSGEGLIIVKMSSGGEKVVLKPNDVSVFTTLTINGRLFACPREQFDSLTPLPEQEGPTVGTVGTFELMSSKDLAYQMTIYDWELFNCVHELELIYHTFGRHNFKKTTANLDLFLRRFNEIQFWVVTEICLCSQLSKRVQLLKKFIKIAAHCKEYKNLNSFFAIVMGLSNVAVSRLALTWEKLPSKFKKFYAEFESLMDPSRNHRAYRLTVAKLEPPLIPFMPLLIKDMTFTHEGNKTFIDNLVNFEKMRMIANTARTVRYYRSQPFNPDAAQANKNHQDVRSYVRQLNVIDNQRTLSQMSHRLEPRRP
EPAC1 antagonist = qHTS for Antagonist of cAMP-regulated guanine nucleotide exchange factor 3 (EPAC1): primary screen; Rap guanine nucleotide exchange factor 3 (Homo sapiens), O95398; EPAC1 GEF assay, Rap1b-BODIPY-GDP exchange fluorescence; Potency, µM (top dose mostly 115 µM), usual class: inhibitors; hit rate 0.14% among 360,000; note: nearly all actives have a fitted effect of over 50% in size
BRCA1 expr act = qHTS Assay to Identify Small Molecule Activators of BRCA1 Expression; MCF7-BRCA1-FFLuc reporter, luminescence, 48 h; response scale: scaled: vehicle 0%, 10 µM genistein 100%; Potency, µM (highest dose often 46.1 µM), usual class: activators; hit rate 1.1% among 380,000; note: nearly all actives have a fitted effect of over 80% in size
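MCF7-BRCA1-FFLuc cells, 2000/well in phenol-red-free MEM, attached 2 h then treated 48 h at 37 C. Luciferase luminescence read 15 min after reagent; normalized to genistein maximum activation (10microM) and DMSO, concentration-response fitted.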
EPAC2 ag = qHTS for Agonist of cAMP-regulated guanine nucleotide exchange factor 4 (EPAC2): primary screen | AID 720711, 2013 | Potency, µM (series often up to 154 µM), usual class: activators | hit rate 0.079% among 360,000 | EPAC2 activation, biochemical qHTS; response scale: 100% = 6.5 mM cAMP response; note: nearly all actives have a fitted effect of over 50% in size
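Fluorescence exchange assay: 100 nM EPAC2 with 250 nM RAP1B-BODIPY-GDP and 50 uM GDP; compounds tested as a concentration-titration series (qHTS). Loss of Rap1-bound BODIPY-GDP fluorescence read at 480/540 nm; data normalized to 6.5 mM cAMP.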
RGS4 inh = Inhibitors of Regulator of G Protein Signaling (RGS) 4: qHTS. hit rate 0.039% among 390,000. Potency, µM (doses to about 114 µM), hits mostly inhibitors. Regulator of G-protein signaling 4 (Homo sapiens), P49798. Transcreener GDP fluorescence polarization, RGS4-accelerated GTP hydrolysis; note: nearly all actives have a fitted effect of over 75% in size
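MLSMR compounds (23 nl, pin-transferred) preincubated 10 min at room temperature with a 500nM (2x) first reagent, then RGS4 at 900nM (2x) plus Transcreener GDP mix added; fluorescence polarization (620/688 nm) read before and after 90 min at 30 °C.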
EPAC1 ag = qHTS for Agonist of cAMP-regulated guanine nucleotide exchange factor 3 (EPAC1): primary screen | Rap guanine nucleotide exchange factor 3 (Homo sapiens), O95398 | EPAC1 agonist qHTS, biochemical assay; response scale: 100% = response to 6.5 mM cAMP | Potency, µM (doses to about 154 µM), most hits filed as activators | hit rate 0.073% among 360,000 | AID 720707, 2013; note: nearly all actives have a fitted effect of over 60% in size
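Read-out is the fluorescence drop as BODIPY-GDP leaves Rap1B (480 nm excitation, 540 nm emission), recorded every 5 minutes over 30 minutes. Reactions held 100 nM EPAC1, 250 nM Rap1B–BODIPY-GDP and 50 uM GDP, with 6.5 mM cAMP setting full activation.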
Each line names hits and unclear results; the compound was inactive in the other large screens; ! = not active in a repeat. Calls come from the whole dose curve; as a rule, active = well fitted curve in the direction sought with a large enough effect; inconclusive = small, poorly fitted or top-dose-only effect, or another doubt; inactive = no such curve, though single readings can be large; an effect the other way counts as inactive or inconclusive.

O=C(NCc1ccc(F)cc1Cl)C1CC(=O)N(C2CCCCCCC2)C1 (configuration not stated)	none
CC1(C)CC(=O)C=C(c2ccc(CO)cc2)C1=O	none (no result: RGS4 inh)
Cc1ccc(-n2c(O)c(C=Nc3ccccc3-c3n[nH]c(=S)[nH]c3=O)c3ccccc3c2=O)cc1C	EPAC1 antagonist 50µM, RGS4 inh inconclusive
CC1CCc2c(nc3sc4c(c3c2N)CCCC4)C1 (configuration not stated)	BRCA1 expr act 2.8µM
Cc1nc(CC(=O)c2c(C)cc(O)cc2O)cs1	none
COCc1cc(C)nc(SCc2ccc(Br)cc2)c1C#N	none
COc1ccccc1NC(=O)C1=C(C)Nc2c(C(=O)Nc3cccc(C)c3)cnn2C1c1ccccc1C (configuration not stated)	none (no result: EPAC2 antagonist, EPAC1 antagonist, BRCA1 expr act, EPAC2 ag, EPAC1 ag)
O=C(CSc1nc(-c2ccccc2)ns1)N1CCOCC1	BRCA1 expr act 3.98µM
Cc1ccc(/C=N/NC(=O)c2cc(C)oc2C)cc1	none
COC(=O)CSc1nc2sc3c(c2c(=O)n1Cc1ccccc1)CCC(C(C)(C)C)C3 (configuration not stated)	none (no result: EPAC2 antagonist, EPAC1 antagonist, BRCA1 expr act, EPAC2 ag, EPAC1 ag)
O=S(=O)(Nc1ccc(F)cc1)c1ccc(S(=O)(=O)N2CCOCC2)cc1	none
CCc1nnc(NS(=O)(=O)c2ccc(NC(=S)NC(=O)/C=C/c3ccc(C(C)C)cc3)cc2)s1	EPAC2 antagonist inconclusive, EPAC1 antagonist 79µM, RGS4 inh inconclusive
Cn1cccc1CC(=O)N/N=C\c1ccccc1	none
O=C1NC(=S)S/C1=C\C=C\c1ccc([N+](=O)[O-])o1	EPAC2 antagonist 50.1µM, EPAC1 antagonist 56.2µM, RGS4 inh inconclusive
O=S(=O)(Nc1ccccc1)c1ccc(-c2csnn2)cc1	none
CCOC(=O)CC(=O)Nc1ccc(C(=O)OCC)cc1	none
Cc1ccccc1NC1=C/C(=N\S(=O)(=O)c2ccc(C(=O)O)cc2)c2ccccc2C1=O	EPAC2 antagonist 50µM, EPAC1 antagonist 40µM
COc1ccc2cc3cc(C(=O)NCCCN4CCC(C)CC4)oc3nc2c1	BRCA1 expr act 11µM
COc1cccc(-c2nn(C)c3sc(C(=O)N4CCOCC4)cc23)c1	none
CCc1ccccc1Nc1nc(N)nc(COC(=O)C2=COCCO2)n1	none
N/C(=N\OC(=O)c1cccc(Br)c1)c1ccncc1	BRCA1 expr act 14µM
COc1ccc(/C=C2\SC(=S)N(CCC(=O)N3CCCCC3)C2=O)cc1	none
COc1ccc(NC(=O)CSc2nc(O)c(C/C=C/c3ccccc3)c(=O)[nH]2)cc1	none (no result: EPAC2 antagonist, EPAC1 antagonist, BRCA1 expr act, EPAC2 ag, EPAC1 ag)
CCC(=O)N1CCC(c2ccc(OC)cc2)=N1	BRCA1 expr act 11.2µM
O=C1NC(=O)/C(=C/c2cccc3ccccc23)S1	EPAC2 antagonist inconclusive, EPAC1 antagonist inconclusive, BRCA1 expr act inconclusive
O=C1/C(=C/c2cccs2)SC(=S)N1c1ccccc1	none
CCC(=O)Nc1cccc(-c2cc3ccccc3oc2=O)c1	BRCA1 expr act 10µM
CC(=O)c1cccc(NC(=O)c2cc(-c3ccco3)on2)c1	BRCA1 expr act 10µM
O=C(Nc1cccc(Cl)c1)c1cnc[nH]1	BRCA1 expr act 7.94µM, RGS4 inh inconclusive
COc1cccc(NC(=O)CSc2ccccn2)c1	BRCA1 expr act 10µM
c1cc(CSc2nnc(-c3ccc4c(c3)OCO4)o2)ccn1	BRCA1 expr act 3.16µM
O=c1c(Br)c(N2CCCC2)cnn1-c1ccccc1	BRCA1 expr act inconclusive
Cc1cc(NS(=O)(=O)c2ccc(Nc3nc(-c4sc(N)nc4C)cs3)cc2)no1	EPAC2 antagonist 31.6µM, EPAC1 antagonist inconclusive
O=c1/c(=C/c2ccco2)sc2nc(-c3ccccc3Br)nn12	none
CCN1C(=O)/C(=C/C=C2/Sc3ccccc3N2CCO)SC1=S	none
O=C(CSc1nc2ccccc2[nH]1)Nc1ccc2c(c1)OCCO2	BRCA1 expr act 10µM
CCC1Sc2ccc(S(=O)(=O)CCC(=O)Nc3ccc(OC(F)(F)F)cc3)cc2NC1=O (configuration not stated)	none
CC(C)(C)CNC(=O)c1cccc2c1C(=O)c1ccc(N3CCCC3)cc1S2(=O)=O	EPAC1 ag inconclusive
Oc1ccccc1/C=N/N1CCN(c2ccccn2)CC1	BRCA1 expr act 10µM
CC1CCN(C(=O)CSc2nc3ccccc3[nH]2)CC1	BRCA1 expr act 3.5µM
O=C(O)c1ccc(COc2ccccc2/C=C2\NC(=O)N(Cc3ccc(F)cc3)C2=O)cc1	EPAC1 antagonist inconclusive
C/C(Cc1ccccc1)=N\NC(=O)c1ccccn1	BRCA1 expr act 2.24µM
O=c1oc2cc(O)ccc2cc1-c1nc2ccccc2o1	EPAC2 ag inconclusive, EPAC1 ag 63.1µM (no result: RGS4 inh)
O=C1NC(=O)C(=Cc2ccccc2[N+](=O)[O-])S1	EPAC2 antagonist 79µM, EPAC1 antagonist 50µM
Cc1cc(=O)oc2cc(OCC(=O)N/N=C/c3ccccc3O)ccc12	none
O=C(Nc1cccc(Cl)c1)c1ccncc1	none
O=C(Nc1ccc2nc3n(c(=O)c2c1)CCCC3)c1cccc(F)c1	BRCA1 expr act 10µM
c1ccc(CNn2nnc3ccccc32)cc1	BRCA1 expr act 5µM (no result: RGS4 inh)
Clc1ccc(C2[C@H]3CN(Cc4cccnc4)[C@H](c4ccccc4)C34CC2(c2cccnc2)C4)cn1 (some centres not stated)	none
Fc1ccccc1CSc1nnc(-c2cccs2)o1	BRCA1 expr act 3.98µM
N#CC(=C(\N)Sc1ccccc1N)/C(C#N)=C(/N)Sc1ccccc1N	RGS4 inh 9.47µM (no result: EPAC2 antagonist, EPAC1 antagonist, BRCA1 expr act, EPAC2 ag, EPAC1 ag)
CCOC(=O)C1CCCN(C(=O)c2ccc3c(c2)N(C)C(=O)/C(=C/c2ccccc2Cl)S3)C1 (configuration not stated)	none
COCC(=O)Nc1ccc2c(c1)[C@@H]1C[C@H](CC(=O)NCc3ccccc3)O[C@@H](CO)[C@@H]1O2	none (no result: RGS4 inh)
Cc1nc(/C(N)=N/OC(=O)c2cccc(Cl)c2)c(C(F)(F)F)o1	none
O=C(N/N=C/C(Cl)=C/c1ccccc1)c1ccccc1F	EPAC1 antagonist inconclusive, BRCA1 expr act 10µM
COc1ccc(NC(=O)c2ccco2)cc1NC(=O)C(C)Oc1ccc(Cl)cc1Cl (configuration not stated)	none (no result: EPAC2 antagonist, EPAC1 antagonist, EPAC2 ag, EPAC1 ag)
COC(=O)CCCNC(=O)c1ccc2oc(CCCc3ccccc3)nc2c1	none
C/C(=N\NC(=O)c1ccco1)c1ccc(-c2ccccc2)cc1	BRCA1 expr act 8.9µM
CCOC(=O)/C(=C\c1ccc(N2CCC(c3ccccc3)=N2)cc1)C(C)=O	EPAC2 ag 100µM, EPAC1 ag inconclusive
O=C(Cn1nnc(-c2ccccc2F)n1)Nc1ccc2c(c1)OCCO2	BRCA1 expr act 8.91µM

High-throughput results deposited in PubChem BioAssay by National Center for Advancing Translational Sciences (NCATS).
